A short description of assay [1]: Quantitative High-Throughput drug screen in 47 multiple myeloma cell lines against the NCATS MIPE library collection: NCIH929_DSMZ cell viability assay (AID 1918978). Note: nearly all actives have a fitted effect of over 35% in size. Note: potency is the fitted concentration of half-maximal effect. The procedure, abridged:
(§1)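 500 cells/well per myeloma line exposed to pinned MIPE 4.0 compounds for 48 h at 37 °C, 5% CO2. Viability read as ATP by CellTiter-Glo luminescence, normalised to DMSO-only (100%) and media-only (0%) wells.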

Assay [2] in a line: Quantitative High-Throughput drug screen in 47 multiple myeloma cell lines against the NCATS MIPE library collection: OCIMY1_PLB cell viability assay (AID 1918979). Note: series mostly up to about 46 µM; nearly all actives have a fitted effect of over 35% in size. The procedure, abridged: as §1
A short description of assay [3]: Quantitative High-Throughput drug screen in 47 multiple myeloma cell lines against the NCATS MIPE library collection: MM1S_ATCC cell viability assay (AID 1918980). Note: nearly all actives have a fitted effect of over 45% in size. Note: potency is the fitted concentration of half-maximal effect. The method, boiled down:
as §1

Assay [4] in a line: Quantitative High-Throughput drug screen in 47 multiple myeloma cell lines against the NCATS MIPE library collection: LP1_DSMZ cell viability assay (AID 1918982). Note: nearly all actives have a fitted effect of over 35% in size. The procedure, abridged: as §1
Assay [5] is described as follows: Quantitative High-Throughput drug screen in 47 multiple myeloma cell lines against the NCATS MIPE library collection: KMS28PE_JCRB cell viability assay (AID 1918983). Note: nearly all actives have a fitted effect of over 35% in size. Note: potency is the fitted concentration of half-maximal effect. The procedure, abridged: as §1
The nature of assay [6]: Quantitative High-Throughput drug screen in 47 multiple myeloma cell lines against the NCATS MIPE library collection: L363_DSMZ cell viability assay (AID 1918984). Note: nearly all actives have a fitted effect of over 40% in size. Note: potency is the fitted concentration of half-maximal effect. The method, boiled down: as §1
The nature of assay [7]: Quantitative High-Throughput drug screen in 47 multiple myeloma cell lines against the NCATS MIPE library collection: KMS34_JCRB cell viability assay (AID 1918985). Note: nearly all actives have a fitted effect of over 40% in size. Note: potency is the fitted concentration of half-maximal effect. The method, boiled down:
as §1

Assay [8] is described as follows: Quantitative High-Throughput drug screen in 47 multiple myeloma cell lines against the NCATS MIPE library collection: MOLP8_DSMZ cell viability assay (AID 1918977). Note: nearly all actives have a fitted effect of over 45% in size. The method, boiled down: as §1
A short description of assay [9]: Quantitative High-Throughput drug screen in 47 multiple myeloma cell lines against the NCATS MIPE library collection: MM1R_ATCC cell viability assay (AID 1918981). Note: nearly all actives have a fitted effect of over 35% in size. Note: potency is the fitted concentration of half-maximal effect. The method, boiled down: as §1
A short description of assay [10]: Quantitative High-Throughput drug screen in 47 multiple myeloma cell lines against the NCATS MIPE library collection: MMM1_PLB cell viability assay (AID 1918976). Conditions: MMM1 myeloma cells viability, CellTiter-Glo, 48 h. The method, boiled down: as §1

Inconclusive results are not listed. Activity calls are given as the source filed them. Calls come from the whole dose curve; as a rule, active = well fitted curve in the direction sought with a large enough effect; inconclusive = small, poorly fitted or top-dose-only effect, or another doubt; inactive = no such curve, though single readings can be large; an effect the other way counts as inactive or inconclusive.

With `C[C@]12CC[C@H]3[C@@H](CC[C@@]45O[C@H]4C(O)=C(C#N)C[C@]35C)[C@H]1CC[C@H]2O`, the Potency entry in assay [1], in [5] and in [6] was “inactive” throughout. In addition, the molecule was called inactive in [2] and in [4]. Moreover, the Potency in [3] is 1.48 µM (active); in assay [7] it was 16.6 µM (active).

Take `CC(NC(C)(C)C)C(=O)c1cccc(Cl)c1` (centres undefined): the Potency entry in assay [1], in assay [5] and in assay [7] was “inactive” in each case. Also, the molecule was classed as inactive in assay [2].

Regarding `CN1C(=O)CCS(=O)(=O)C1c1ccc(Cl)cc1` (centres undefined), the molecule was called inactive in assay [8] and in assay [4]. In addition, the Potency in [1] was 20.9 µM (active); in [3], 18.7 µM (active). Also, the Potency result in assay [9], in assay [5], in assay [6] and in [7] was “inactive” each time.

Regarding `CCC1(c2ccc(N)cc2)CCC(=O)NC1=O` (centres undefined), in assay [10], the Potency was 0.743 µM (active). For the same molecule, the call in [8], in [2] and in [4] was inactive. For the same molecule, the Potency entry in assay [1], in assay [3], in assay [9], in assay [5] and in assay [7] was “inactive” in each case.

`CC(C)C[C@H](CN)CC(=O)O`: the Potency in [10] was 11.8 µM (active). Moreover, the result in assay [8], in [2] and in assay [4] was inactive. Further, the Potency result in assay [1], in [9], in assay [5] and in assay [7] was “inactive” throughout.

Regarding `COc1cc(OC)c(OC)cc1C=O`, the Potency entry in assay [1], in assay [9], in assay [5], in [6] and in assay [7] was “inactive” throughout. Besides, the result in assay [2] and in assay [4] was inactive.

Turning to `O=P1(N(CCCl)CCCl)NCCCO1` (centres undefined), the Potency in assay [10] is 2.35 µM (active); in assay [1] it was 8.33 µM (active); in [6], 10.5 µM (active). Further, the call in [2] and in assay [4] was inactive. In addition, the Potency entry in [3] was “inactive”.

For the molecule `C[C@]12CC[C@@H]3c4ccc(OC(=O)N(CCCl)CCCl)cc4CC[C@H]3[C@@H]1CC[C@@H]2OP(=O)(O)O`, the result in assay [8], in [2] and in [4] was inactive. In addition, the Potency result in assay [1], in assay [6] and in assay [7] was “inactive” throughout.

Regarding `C[C@]12CCC(=O)C=C1CC[C@@H]1[C@H]3CC[C@](C)(O)[C@@]3(C)CC[C@@H]12`, the Potency result in assay [1] and in assay [5] was “inactive” in each case. For the same molecule, the outcome in assay [2] was inactive. Also, the Potency in assay [3] was 38.2 µM (active).

In the case of `CC(C)c1cccc(C(C)C)c1O`, the result in [8], in [2] and in [4] was inactive. Also, the Potency result in assay [1], in [9], in [5] and in assay [7] was “inactive” throughout. The Potency in assay [3] was 8.33 µM (active).

As to `CN1C(=O)COc2c(C(=O)NC3CN4CCC3CC4)cc(Cl)cc21` (centres undefined), the molecule was classed as inactive in assay [8], in [2] and in assay [4]. Further, the Potency result in [1], in [9] and in [5] was “inactive” each time.

On to `C[C@](O)(CS(=O)(=O)c1ccc(F)cc1)C(=O)Nc1ccc(C#N)c(C(F)(F)F)c1`, for which the Potency in [1] is 0.296 µM (active); in assay [3], 0.372 µM (active); in assay [9] it was 2.35 µM (active); in assay [5] it was 26.4 µM (active).

Consider `O=C(O)CCCc1ccc(N(CCCl)CCCl)cc1`, for which, in assay [2], the result was inactive. Further, the Potency in [9] is 23.5 µM (active).

These data come from PubChem BioAssay (NCATS).
